Results as given in PubChem BioAssay (NCATS).
Results filed as inconclusive are left out. A call without a number means that no potency is given here. The source made the active and inactive calls. Calls come from the whole dose curve; as a rule, active = well fitted inhibition curve with a large enough effect; inconclusive = small, poorly fitted or top-dose-only effect; inactive = flat fitted curve, though single readings scatter.

These molecules were tested against Aldehyde dehydrogenase, mitochondrial (Homo sapiens) (UniProt P05091) (assay: qHTS for Inhibitors of the Aldehyde Dehydrogenase Family (ALDH2) Primary screen (AID 2061308; note: nearly all actives have a fitted effect of over 55% in size)). Settings: ALDH2 enzyme inhibition qHTS, 1536-well; series mostly up to 56 µM.
For `c1ccc(OCc2nnc3ccc(-c4ccccc4)nn23)cc1`, the Potency was “inactive”.
`Cn1nnnc1Sc1ncnc2scc(-c3ccc(C#N)cc3)c12` was tested, and the Potency was “inactive”.
For `C=CC1C(OC2OC(CO)C(O)C(O)C2O)OC=C2C(=O)N3C(C(=O)O)Cc4c([nH]c5ccccc45)C3CC21` (configuration not stated), the Potency was “inactive”.
`N#Cc1nc(Nc2ccc(-c3ccccc3)cc2)nc(NC2CCCC2)n1` was tested, and the Potency was “inactive”.
With `O=C1CCCC2CC(Nc3nc4ccccc4o3)CC(c3ccccc3)C12` (configuration not stated) the Potency was “inactive”.
With `c1csc(CNc2ncnc3ccc(-c4ccc5c(c4)OCO5)cc23)c1` the Potency was “inactive”.
With `COc1cccc(C2=Nn3c(nnc3-c3ccc(OC)c(OC)c3)SC2)c1` the Potency was “inactive”.
With `Clc1cccc(-c2ccc3ncnc(NCc4cccnc4)c3c2)c1` the Potency was “inactive”.
`Cc1nc(NCc2ccccc2)c2nc(-c3ccccc3)n(CCN3CCOCC3)c2n1` was tested, and the Potency was “inactive”.
With `COCCNc1nc(C)nc2c1nc(-c1ccccc1)n2C1CCN(Cc2ccccc2)C1` (configuration not stated) the Potency was “inactive”.
`Oc1cccc2cc(N3CCCC3)cnc12` was tested, and the Potency was “inactive”.
For `CC(=O)C1CCN(c2ncc(-c3ccc4c(c3)OCCCO4)s2)CC1`, the Potency was “inactive”.
For `Cc1ccc(NS(=O)(=O)c2ccccc2C(=O)Nc2nc(-c3ccccc3)cs2)cc1`, the Potency was “inactive”.
With `COc1cnc(-c2ccc(Cn3c(CC(C)(C)C(=O)O)c(SC(C)(C)C)c4cc(OC[C@@H]5Cc6ccccc6N5C(C)=O)ccc43)cc2)nc1` the Potency was “inactive”.
In the case of `COc1cc(OC)cc(-c2nnc3n2N=C(c2ccc(OC)cc2OC)CS3)c1`, the Potency was “inactive”.
With `Fc1cnc(-c2ccccc2C(F)F)nc1NCc1ccc(-n2ccnn2)cc1` the Potency was “inactive”.
With `FC(F)(F)c1ccc(CSc2nc3ncc(Br)cc3[nH]2)cc1` the Potency was “inactive”.
